Here are results for 34 molecules from PubChem BioAssay (NCATS).

Assay [1] has as its target Glutathione peroxidase 1 (Homo sapiens) (UniProt P07203). As to the kind of experiment: Primary qHTS Assay for Inhibitors of Recombinant Selenoprotein Glutathione Peroxidase 1 (GPX1) (AID 1845191). Also: potency is read from the fitted curve at half-maximal effect. In outline:
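NADPH consumption tracked by fluorescence at 340/450 nm between t=0 and t=15 min, room temperature. Final mix: 10 nM GPX1, 100 nM glutathione reductase, 1 mM GSH, 0.5 mM NADPH, 0.5 mM cumene hydroperoxide, 0.01% BSA; 30 min compound–enzyme preincubation.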
A general note: qHTS replaces the single test concentration by a dilution series.

Assay [2] has as its target Phospholipid hydroperoxide glutathione peroxidase GPX4 (Homo sapiens) (UniProt P36969). The assay is described as follows: Primary qHTS Assay for Inhibitors of Recombinant Selenoprotein Glutathione Peroxidase 4 (GPX4) (AID 1845192). An outline of the steps: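 NADPH consumption followed by fluorescence at 340/450 nm, t=0 and after 15 min at room temperature. Reaction started with cumene hydroperoxide (0.5 mM final) after 30 min compound–GPX4 preincubation; final 200 nM GPX4, 100 nM GR, 1 mM GSH, 0.5 mM NADPH.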

Each structure is given as a SMILES string. Records with an inconclusive call do not appear. A call without a number means that no potency is given here. Values without a mark were called inactive. The source made the active and inactive calls. Calls follow the shape of the dose curve; as a rule, active = well fitted inhibition curve with a large enough effect; inconclusive = small, poorly fitted or top-dose-only effect; inactive = flat fitted curve, though single readings scatter.
Also: nearly all actives have a fitted effect of over 65% in size.

Phospholipid hydroperoxide glutathione peroxidase GPX4 (Homo sapiens), sequence (P36969 whole entry, looked up): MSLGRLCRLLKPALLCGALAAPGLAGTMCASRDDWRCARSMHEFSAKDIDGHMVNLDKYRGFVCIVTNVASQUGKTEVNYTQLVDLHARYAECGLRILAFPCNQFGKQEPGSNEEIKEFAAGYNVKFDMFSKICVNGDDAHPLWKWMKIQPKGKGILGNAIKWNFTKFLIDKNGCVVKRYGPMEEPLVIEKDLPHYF
Glutathione peroxidase 1 (Homo sapiens), sequence (P07203 whole entry, looked up): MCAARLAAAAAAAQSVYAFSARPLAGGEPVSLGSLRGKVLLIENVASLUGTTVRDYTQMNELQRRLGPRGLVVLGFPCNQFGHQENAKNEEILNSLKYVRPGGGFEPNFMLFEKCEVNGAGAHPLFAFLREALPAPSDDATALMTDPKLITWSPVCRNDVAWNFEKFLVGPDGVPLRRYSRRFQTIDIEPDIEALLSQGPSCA

Consider `O=C1CCCC(=O)C1C(=O)c1ccc(C(F)(F)F)cc1[N+](=O)[O-]`, for which the Potency result in assay [1] and in assay [2] was “inactive” each time.
With `COc1ccc(-c2oc3c(CC=C(C)C)c(O)cc(O)c3c(=O)c2O)cc1`, the Potency result in assay [1] was “inactive”.
On to `CN(C)CC[C@H](CSc1ccccc1)Nc1ccc(S(=O)(=O)NC(=O)c2ccc(N3CCN(Cc4ccccc4-c4ccc(Cl)cc4)CC3)cc2)cc1[N+](=O)[O-]`, for which the Potency entry in assay [1] and in assay [2] was “inactive” each time.
For the molecule `NCC1CCC(C(=O)O)CC1` (stereo unspecified), the Potency result in assay [1] and in assay [2] was “inactive” throughout.
For the molecule `Nc1ccn([C@@H]2O[C@H](CO)[C@@H](O)[C@H]2O)c(=O)n1`, the Potency entry in assay [1] and in assay [2] was “inactive” in each case.
`CC(C)[C@H](O)C(=O)N[C@@H](C)C(=O)N[C@@H]1C(=O)N(C)CCc2ccccc21`: the Potency entry in assay [1] and in assay [2] was “inactive” each time.
In the case of `CC(C)(F)C[C@H](N[C@@H](c1ccc(-c2ccc(S(C)(=O)=O)cc2)cc1)C(F)(F)F)C(=O)NC1(C#N)CC1`, the Potency result in assay [1] and in assay [2] was “inactive” each time.
With `CN1CC(=O)NC1=NC(=O)Nc1cccc(Cl)c1`, the Potency entry in assay [1] and in assay [2] was “inactive” throughout.
Take `Clc1ccc(COC(Cn2ccnc2)c2ccc(Cl)cc2Cl)c(Cl)c1` (stereo unspecified): the Potency entry in assay [1] and in assay [2] was “inactive” each time.
Regarding `CC(=O)NCCC(=O)N[C@@H](CCC(N)=O)C(=O)N[C@@H](CO)C(=O)N[C@@H](CCC(N)=O)C(=O)N[C@@H](CCC(N)=O)C(=O)N[C@H](C(=O)N[C@@H](Cc1ccccc1)C(=O)N[C@]1(C)CCCCCCC=CCCC[C@@](C)(C(=O)N[C@@H](CCC(N)=O)C(=O)N[C@@H](CC(N)=O)C(N)=O)NC(=O)[C@H](CC(C)C)NC(=O)[C@H](CC(C)C)NC(=O)[C@@H](CCCNC(=N)N)NC(=O)[C@H](Cc2c[nH]c3ccccc23)NC(=O)[C@H](CC(C)C)NC(=O)[C@H](CC(N)=O)NC1=O)[C@H](C)O`, the Potency entry in assay [1] and in assay [2] was “inactive” in each case.
On to `COc1cc([C@@H]2c3cc4c(cc3[C@@H](O[C@@H]3O[C@@H]5CO[C@@H](C)O[C@@H]5[C@H](O)[C@@H]3O)[C@H]3COC(=O)[C@H]23)OCO4)cc(OC)c1O`, for which the Potency entry in assay [1] and in assay [2] was “inactive” throughout.
Turning to `CNC(=O)[C@H](Cc1ccccc1)NC(=O)[C@H](CC(C)C)[C@H](CSc1cccs1)C(=O)NO`, the Potency entry in assay [1] and in assay [2] was “inactive” each time.
As to `Cc1ccc(C(=O)N(CCCN)[C@@H](c2oc3cc(Cl)ccc3c(=O)c2Cc2ccccc2)C(C)C)cc1`, the Potency entry in assay [1] and in assay [2] was “inactive” throughout.
For `CCCCC[C@H](O)C=C[C@H]1[C@H](O)CC(=O)[C@H]1CC=CCCCC(=O)O`, the Potency result in assay [1] is “inactive”.
Turning to `Cc1cccc(Nc2nc(N[C@@H]3CCCC[C@H]3N)ncc2C(N)=O)c1`, the Potency result in assay [1] and in assay [2] was “inactive” in each case.
Turning to `CCOc1ccccc1N=Nc1c(C)[nH]n(-c2nc(-c3ccccc3)cs2)c1=O`, the Potency entry in assay [1] and in assay [2] was “inactive” each time.
Consider `CN1N=C(N)c2cn([C@@H]3O[C@H](COP(=O)(O)O)[C@@H](O)[C@@H]3O)c3ncnc1c23`, for which, in assay [1], the Potency entry is “inactive”.
For `O=C(O)C1=CC(O)C(O)[C@H](O)C1` (stereo partly specified), the Potency entry in assay [1] and in assay [2] was “inactive” throughout.
On to `O=C(NC[C@H](O)CO)c1ccncc1Nc1ccc(I)cc1F`, for which the Potency result in assay [1] and in assay [2] was “inactive” in each case.
Consider `CC(C)CN(C[C@@H](O)[C@H](Cc1ccccc1)NC(=O)O[C@H]1CO[C@H]2OCC[C@H]21)S(=O)(=O)c1ccc(N)cc1`, for which the Potency entry in assay [1] is “inactive”.
Turning to `Cc1ccc(NC(=O)c2ccc(CN3CCN(C)CC3)cc2)cc1Nc1nc(-c2cccnc2)cs1`, the Potency entry in assay [1] and in assay [2] was “inactive” throughout.
Regarding `Cn1c(=O)c(Oc2ccc(F)cc2F)cc2cnc(NC3CCOCC3)nc21`, the Potency in assay [1] is 16.3 µM (active).
Take `O=[N+]([O-])c1ccc(Nc2ccccc2-c2ccccc2)c2nonc12`: the Potency entry in assay [1] and in assay [2] was “inactive” each time.
For `C[C@H]1COC2=C1C(=O)C(=O)c1c2ccc2c1CCCC2(C)C`, the Potency result in assay [1] was “inactive”.
Turning to `CNC(=O)c1cc(COc2nnc(Nc3ccc(Cl)cc3)c3ccoc23)ccn1`, the Potency result in assay [1] and in assay [2] was “inactive” throughout.
As for `CC(NCCc1ccc(O)cc1)C(O)c1ccc(O)cc1` (stereo unspecified), in assay [1], the Potency entry was “inactive”.
In the case of `CN1CCN(c2ncc(-c3cc(Cl)cc(Cl)c3Cl)c(N)n2)CC1`, the Potency result in assay [1] and in assay [2] was “inactive” in each case.
In the case of `CC[C@H](C=C[C@@H](C)[C@H]1CC[C@H]2[C@@H]3CC=C4C[C@@H](O)CC[C@]4(C)[C@@H]3CC[C@]12C)C(C)C`, the Potency entry in assay [1] and in assay [2] was “inactive” each time.
Regarding `O=C(NCCCCN1CCOCC1)c1cc2ccccc2o1`, the Potency entry in assay [1] and in assay [2] was “inactive” throughout.
Consider `CCC(c1ccc(O)cc1)C(CC)c1ccc(O)cc1` (stereo unspecified), for which the Potency result in assay [1] and in assay [2] was “inactive” in each case.
As to `Cc1ccc(C(=O)N(CCCN)[C@@H](c2nc3cc(Cl)ccc3c(=O)n2Cc2ccccc2)C(C)C)cc1`, the Potency entry in assay [1] and in assay [2] was “inactive” throughout.
On to `NC[C@H]1O[C@H](O[C@@H]2[C@@H](O)[C@@H](O[C@H]3O[C@H](CO)[C@@H](O)[C@H](N)[C@@H]3O)[C@H](N)C[C@@H]2N)[C@H](O)[C@@H](O)[C@H]1O`, for which the Potency entry in assay [1] and in assay [2] was “inactive” each time.
Turning to `COc1cc2ncn(-c3cc(OCc4ccccc4S(C)(=O)=O)c(C#N)s3)c2cc1OC`, the Potency entry in assay [1] and in assay [2] was “inactive” each time.
Regarding `COc1cccc(OC)c1-c1cc(C(=O)NC2(C(=O)O)C3CC4CC(C3)CC2C4)nn1-c1ccnc2cc(Cl)ccc12` (stereo unspecified), the Potency result in assay [1] and in assay [2] was “inactive” each time.
